# Screens as filed in PubChem BioAssay.
# Hits are enriched below; roughly 7.1% of the tested compounds scored in any of these assays.
# SW480 rereplic: A quantitative high throughput screen for small molecules that induce DNA re-replication in SW480 colon adenocarcinoma cells | SW480 DNA re-replication, Hoechst DNA content imaging, 48 h | Potency, µM (top dose mostly 46.1 µM), for the others: at the top dose re-replication activation, most hits filed as activators | actives 1.8% (n = 340,000) | AID 624297, 2012; also: potency is read from the fitted curve at half-maximal effect; % of control where 0% means no effect; nearly all actives have a fitted effect of over 55% in size
#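 Readout is total intensity of Hoechst-stained nuclei, excited at 405 nm and collected at 500-530 nm. Compound treatment lasted 48 hr at 37 C in 5% CO2 before staining.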
# MCF10A rerep: A quantitative high throughput screen for small molecules that induce DNA re-replication in MCF 10a normal breast cells; actives 2.9% (n = 350,000); Potency, µM (highest dose often 46.1 µM), without a hit: at the top dose activity, positive = re-replication, usual class: activators; MCF 10A DNA re-replication, Hoechst nuclear intensity, 48 h; also: potency is read from the fitted curve at half-maximal effect; % of control where 0% means no effect; nearly all actives have a fitted effect of over 50% in size
# IL1B secr inh: qHTS for Inhibitors of Inflammasome Signaling: IL-1-beta AlphaLISA Primary Screen. actives 4.7% (n = 360,000). AID 743279, 2014. activity change, % at 57.5 µM. THP-1 LPS/ATP IL-1B secretion, AlphaLISA, 16 h; active compounds read low; in the data active = activity change below about -50%; inconclusive = mostly about -30% to -49%; also: % is scaled to controls: 0 for no effect and ±100 for the full control effect
#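 Secreted IL-1B measured by AlphaLISA bead assay after 16 h compound exposure of THP-1 cells; compounds (final up to 57.5 uM) added 1 h before LPS (250 ng/mL) and ATP (1.25 mM) stimulation; lower signal means less secretion.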
# PINK1 modulator: A Quantitative High throughput Screen to Identify Chemical Modulators of PINK1 Expression. Potency, µM (titrated, usually from 76.6 µM), without a hit: at the top dose activation (PINK1 increase), usual class: activators. PINK1 immunofluorescence, high-content cytometry, 24 h. actives 0.2% (n = 410,000); active = well fitted activation curve with a large enough effect; inconclusive = small, poorly fitted or top-dose-only effect; cell line not stated here; also: potency is read from the fitted curve at half-maximal effect; % of control where 0% means no effect; nearly all actives have a fitted effect of over 65% in size
#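 Stable cell line, 250 cells/well, 12 h attachment; compounds pinned at 5 concentrations, 24 h; CCCP control. Fixed with nuclear dye, primary antibodies 12 h at 10 degrees C, secondary plus cell stain; laser-scanning cytometer read.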
# ATXN viability: Viability Counterscreen for Primary qHTS for Inhibitors of ATXN expression | S2 cells (HEK-293 line with an ATXN2-luciferase reporter) viability, CellTiter-Fluor protease fluorescence, 24 h | Potency, µM (series often up to 56.7 µM), hits mostly cytotoxic | AID 651635, 2014 | actives 0.49% (n = 400,000); also: potency is read from the fitted curve at half-maximal effect; nearly all actives have a fitted effect of over 40% in size
# ATXN2 expr inh: Primary qHTS for Inhibitors of ATXN expression; HEK-293 ATXN2-luciferase reporter, luminescence, 24 h; Potency, µM (doses to about 57 µM), inactives show top-dose activity change, negative = inhibition, most hits filed as inhibitors; actives 0.72% (n = 360,000); also: potency is read from the fitted curve at half-maximal effect; % is scaled to controls: 0 for no effect and ±100 for the full control effect; nearly all actives have a fitted effect of over 55% in size
#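 qHTS (up to 57 uM final) was run with 24 h compound exposure of reporter cells at 37 °C. Each well was multiplexed: SteadyGlo luminescence measured ATXN2-luciferase expression after a fluorogenic Gly-Phe-AFC viability readout (25 uM final).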
# Active calls of the source: *; i = inactive; ? = inconclusive; . = not tested or not shown; [ ] = dose if it differs, or a comment. Unless noted, calls follow the shape of the dose curve; as a rule, active = well fitted curve in the direction sought with a large enough effect; inconclusive = small, poorly fitted or top-dose-only effect, or another doubt; inactive = no such curve, though single readings can be large; an effect the other way counts as inactive or inconclusive.
SMILES,SW480 rereplic,MCF10A rerep,IL1B secr inh,PINK1 modulator,ATXN viability,ATXN2 expr inh
Cc1[nH]n(-c2ccccc2)c(=O)c1C(c1ccccc1[N+](=O)[O-])C(C#N)C#N (centres undefined),-14.3%,-4.8%,-9.2,0.9%,i,.
CC(C)N1C/C(=C/c2ccsc2)C(=O)/C(=C/c2ccsc2)C1,9.2µM*,8.2µM*,-95.6*,-3.3%,.,?
CCCc1c(NC(=O)Nc2ccc(Cl)cc2Cl)cnn1-c1ccccc1,14.6µM*,?,21.1,-1.0%,?,2.4%
CC[C@@H](C)[C@H](CN[C@H](CNC)C(C)C)NC[C@@H](C)c1ccc(CC(C)C)cc1,?,?,-23.0,-0.8%,.,28.2µM*
CCCCCCCCCCCCCCCC(=O)O[C@@H]1CC(C)=C(/C=C/C(C)=C/C=C/C(C)=C/C=C/C=C(C)/C=C/C=C(C)/C=C/C2=C(C)C[C@@H](OC(=O)CCCCCCCCCCCCCCC)CC2(C)C)C(C)(C)C1,.,.,.,.,i,.
Cc1cc(C)cc(-n2c(N)c(C(=O)Nc3c(C)n(C)n(-c4ccccc4)c3=O)c3nc4ccccc4nc32)c1,0.2%,?,-13.4,0.6%,i,-18.1%
O=C(NCC(c1ccco1)N1CCc2ccccc2C1)c1ccc(Cl)c([N+](=O)[O-])c1 (centres undefined),0.6%,?,-82.6*,?,i,-13.7%
Cc1nc(N2CCC(C)CC2)c2c(C)c(C(=O)Nc3ccc(C(F)(F)F)cc3)sc2n1,10.3%,?,-84.2*,39.8µM*,i,-6.6%[11.3 µM]
O=C(Nc1ccc(F)cc1)C(Sc1nc2ccccc2[nH]1)c1ccccc1 (centres undefined),?,11.6µM*,-54.2*,5.1%,i,-1.3%
COc1ccc(OC)c(NC(=O)c2ccc(CSc3nnc(C)s3)cc2)c1,-7.3%,-9.7%,-59.8*,-1.5%,i,-10.9%[11.3 µM]
c1ccc(CCCNCCCn2cnc3c(OCc4ccccc4)ncnc32)cc1,-0.4%,?,-85.7*,-1.2%,25.1µM*,?
CCC(=O)N1CCN(c2ccc(NC(=O)COc3ccccc3Cl)cc2)CC1,-7.0%,1.1%,-55.3*,12.3%[38.3 µM],i,-36.4%
C=CCNC(=O)c1c(N)n(-c2cccc(S(N)(=O)=O)c2)c2nc3ccccc3nc12,4.11µM*,3.26µM*,-58.8*,-0.3%,.,-21.8%
COc1ccc(N2C(=O)CSC2c2cccs2)cc1 (centres undefined),18.4µM*,?,10.6,1.6%,i,-6.2%
O=C(Nc1cc(S(=O)(=O)N2CCOCC2)ccc1O)c1ccc(NS(=O)(=O)c2ccc(Cl)s2)cc1,106.0%,-55.3%,14.8,1.2%,i,5.6%
CC(C)CCNC(=O)Nc1ccc2c(c1)N(Cc1ccccc1)C(=O)c1ccccc1S2,.,.,.,1.1%,.,.
CCN1CCc2c(sc(NC(=O)c3ccc(S(=O)(=O)N4CCCC4)cc3)c2C(=O)NC)C1,?,18.4µM*,-97.2*,0.0%,i,-35.7%
CCOC(=O)N1CCN(S(=O)(=O)c2ccc(C(=O)Nc3sc4c(c3C(N)=O)CCN(CC)C4)cc2)CC1,778.5%,?,-68.4*,-2.3%,i,-18.1%
O=C(c1ccc(F)cc1)N1CCC[C@H](c2nc(-c3ccc(F)cc3)no2)C1,.,.,.,.,.,15.8%
COc1cccc(-c2ccc(NC(=O)C3CCCN(Cc4cnc(C)n4C)C3)cc2)c1 (centres undefined),-1.7%,?,-15.6,6.5%,?,-22.5%
O=C(Cn1c(=O)n(Cc2nc(-c3ccccc3)no2)c(=O)c2cc3c(cc21)OCO3)Nc1ccc(Cl)cc1,.,.,.,-0.1%,i,11.5%
CCOc1ccccc1CNC(=O)CN1C(=O)CCCc2ccccc21,.,.,.,-1.3%,.,.
O=C(CSc1nn(-c2ccc(Cl)cc2)c(=S)s1)N1CCN(C(=O)c2ccco2)CC1,?,?,-1.4,-0.7%[38.3 µM],i,5.2%
Cc1cc(C(=O)N2CCN(c3ccc([N+](=O)[O-])cc3)CC2)co1,3.1%,3.2%,-4.8,0.3%,i,0.0%
COC(=O)COc1cccc(NC(=O)c2cccs2)c1,-0.6%,-2.3%,-52.6*,-0.4%,i,-0.6%
SMILES,SW480 rereplic,MCF10A rerep,IL1B secr inh,PINK1 modulator,ATXN viability,ATXN2 expr inh
CCCCn1c(N)c(N(CC(C)C)C(=O)c2cc3c(s2)CCCCC3)c(=O)[nH]c1=O,7.31µM*,-2.2%,-4.8,8.0%,?,7.7%
C[C@]12C=CC(=O)N[C@@H]1CC[C@@H]1C2CC[C@]2(C)C(C(=O)Nc3cc(C(F)(F)F)ccc3C(F)(F)F)CC[C@@H]12 (some centres undefined),6.9%,21.4%,.,.,.,.
Cn1c2ccccc2c(=O)c2cc(C#Cc3ccc(N)cc3)ccc21,?,-2.8%,3.6,2.9%,?,5.9%
O=C(CSC1=NNC(c2ccccn2)S1)Nc1ccccc1 (centres undefined),16.4µM*,?,184.1,0.7%,?,?
Cc1ccc(NC(=O)c2cnc(SCC(=O)N3CCOCC3)n(C)c2=O)cc1C,.,.,.,-3.6%,.,.
O=C(O)c1ccc2c(ccc3nn(-c4ccc(/C=C/c5ccc(-n6nc7ccc8cc(C(=O)O)ccc8c7n6)cc5[S+](=O)([O-])[O-])c([S+](=O)([O-])[O-])c4)nc32)c1,.,.,.,-0.9%,.,.
COCCCNC(=O)/C(C#N)=C/c1cccc(NC(=O)c2ccccc2Cl)c1,1.64µM*,25.9%,-103.3*,?,i,0.4%
CN(C)CCNc1nc2sc3c(c2c(=O)n1-c1ccccc1)CCCCC3,-1.2%,?,.,1.0%,i,-25.3%
Cc1cc(Br)ccc1NCc1ccccn1,18.4µM*,18.4µM*,-14.1,-0.9%[38.3 µM],i,5.5%
CC1(C)CC(=O)c2cc(OCC(=O)N3CCN(c4ccccc4F)CC3)ccc2O1,1.2%,18.1%,-15.9,.,i,0.1%
COc1ccc(C(CC(=O)NCc2ccccc2Cl)N2Cc3ccccc3C2=O)cc1OC (centres undefined),.,.,.,-3.1%,i,0.4%
COc1cc(CN2CCC3(CC2)c2ccccc2[C@@H](NC(=O)c2ccccc2OC)[C@@H]3O)ccc1F,.,.,.,-0.2%,?,.
COc1ccc(N2CCN(C(=O)CSc3nnc4c(C)cc5cc(C)ccc5n34)CC2)cc1,-5.4%,-2.6%,-14.5,-1.0%,i,-10.8%
CCN(CC)/[N+]([O-])=N/OCOC(=O)c1ccccc1OC(C)=O,.,.,.,-0.5%,.,.
O=C(O)c1ccc(N/N=C/C2=C(N3CCOCC3)C(=C\c3ccccc3)/CC2)cc1,18.4µM*,?,-8.9,15.0%,i,8.8%
CC(=O)Nc1ccc(NC(=O)CSc2cn(CC(=O)N(C(C)C)C(C)C)c3ccccc23)cc1,.,.,.,-0.5%,.,.
Cc1cc(-c2ccc(S(=O)(=O)NCc3ccccc3Cl)s2)on1,.,.,.,0.9%,.,.
COc1cccc(CN(C)Cc2cc(=O)oc3cc(O)c(Cl)cc23)c1,?,20.6µM*,67.8,0.3%,.,.
CCc1ccc(NC(=O)c2ccc(F)c(S(=O)(=O)N3CCN(c4cc(C)ccc4C)CC3)c2)cc1,.,.,.,0.4%,.,.
